PP5 inh: PP5 phosphatase inhibitors, primary screen, biochemical, fluorescence; purified PP5c, OMFP substrate fluorescence; actives 0.18% (n = 320,000); Serine/threonine-protein phosphatase 5 (Homo sapiens), P53041; inhibition, % at 6.7 µM; AID 1987, 2009;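 active means inhibition above the campaign's mean inhibition across all tested compounds plus 3 SD, cut at about 9.5% in these data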;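 further: 0% = DMSO only and 100% = 100 µM cantharidin control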
Mdm2 MdmX PPI: inhibitors of human Mdm2-MdmX association, primary screen, cell-based, luminescence, split luciferase, SaOS-2, uHTS | inhibition, % at 8 µM | actives 3% (n = 330,000) | SaOS-2 split-luciferase Mdm2/MdmX complementation | AID 485346, 2010 | Protein Mdm4 (Homo sapiens) + E3 ubiquitin-protein ligase Mdm2 (Homo sapiens), …;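 active means inhibition of at least 50% at 8 µM in the primary screen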
Target sequence (O15151 whole entry, looked up): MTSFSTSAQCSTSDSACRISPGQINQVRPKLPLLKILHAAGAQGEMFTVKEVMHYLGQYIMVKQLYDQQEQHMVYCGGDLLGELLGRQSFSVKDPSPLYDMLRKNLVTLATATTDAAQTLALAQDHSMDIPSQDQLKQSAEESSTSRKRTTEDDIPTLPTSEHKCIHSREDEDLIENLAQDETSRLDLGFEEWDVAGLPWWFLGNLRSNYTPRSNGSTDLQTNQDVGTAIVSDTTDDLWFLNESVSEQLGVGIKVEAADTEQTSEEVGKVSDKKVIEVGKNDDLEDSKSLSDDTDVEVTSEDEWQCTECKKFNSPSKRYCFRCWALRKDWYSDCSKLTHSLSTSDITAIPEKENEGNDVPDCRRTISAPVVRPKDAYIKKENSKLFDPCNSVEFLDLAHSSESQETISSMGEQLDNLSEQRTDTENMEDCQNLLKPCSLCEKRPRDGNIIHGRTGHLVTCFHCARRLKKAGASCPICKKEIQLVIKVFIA
Target sequence (Q00987 whole entry, looked up): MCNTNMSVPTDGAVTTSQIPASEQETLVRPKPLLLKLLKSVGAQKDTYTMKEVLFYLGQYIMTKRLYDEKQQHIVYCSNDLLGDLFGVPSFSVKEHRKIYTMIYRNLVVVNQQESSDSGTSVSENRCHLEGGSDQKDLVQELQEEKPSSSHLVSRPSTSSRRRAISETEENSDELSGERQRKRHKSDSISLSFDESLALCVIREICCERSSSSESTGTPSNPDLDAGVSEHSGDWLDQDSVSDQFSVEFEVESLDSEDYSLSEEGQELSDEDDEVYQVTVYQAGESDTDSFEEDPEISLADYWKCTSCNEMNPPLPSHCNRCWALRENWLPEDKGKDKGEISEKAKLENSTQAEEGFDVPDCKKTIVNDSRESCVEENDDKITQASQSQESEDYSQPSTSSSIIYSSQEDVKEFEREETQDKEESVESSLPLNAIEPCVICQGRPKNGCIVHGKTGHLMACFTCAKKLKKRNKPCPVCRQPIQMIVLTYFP
CSC inhib: cancer stem cell viability inhibitors, primary screen, luminescence | inhibition, % at 7.5 µM | cancer stem cell-like cells viability | actives 1.1% (n = 300,000) | AID 2717, 2010; in the data active means inhibition above about 75%; inconclusive means no clear call, values can overlap the other calls; tested in HMLE shEcad cells
Beta cell apopt: inhibitors of cytokine-induced beta cell apoptosis, primary screen, luminescence | protection from apoptosis, % (test concentration not listed) | INS-1E cytokine-induced death, ATP luminescence, 48 h; percent of positive-control rescue, neutral wells zero | actives 0.8% (n = 300,000);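 active means Every replicate reaches about 75%, or at least half do and their mean reaches it too, limit read from the data; inconclusive means At least half of replicates reach the limit but their mean does not; inactive means Under half of replicates reach the limit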;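 further: 0% = cytokine-treated negative control wells and 100% = positive control rescue; higher means more ATP so stronger rescue from cytokine killing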
PP1 inh: PP1-alpha phosphatase inhibitors, primary screen, counter-screen for PP5 inhibitor project, biochemical, fluorescence, OMFP substrate, single point; Serine/threonine-protein phosphatase PP1-alpha catalytic subunit (Homo sapiens), P62136; actives 0.9% (n = 320,000); inhibition, % at 6.7 µM; purified PP1alpha;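 active means inhibition above the mean inhibition of all tested compounds plus 3 SD, computed separately for each screening campaign, cut at about 15% in these data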
Calb FLC: C. albicans growth inhibition with fluconazole, primary screen, CaCi-2 strain, Alamar Blue fluorescence. growth inhibition, % (test concentration not listed). actives 0.57% (n = 300,000). C. albicans CaCi-2 (fluconazole-resistant clinical isolate) + fluconazole, 48 h. AID 1979, 2009;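 active means growth inhibition above about 58% in most replicates, limit read from the data, passing the limit was not always enough; inconclusive means exactly half the replicates above a set limit; inactive means most replicates below a set limit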;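 further: all wells also contain fluconazole at 8 µg/ml as a sub-toxic cotreatment; 0% = median of DMSO wells and 100% = median of geldanamycin control wells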
* = called active by the depositor; ? = inconclusive; · = not tested or not shown. The list is not random: actives were taken first. Their share in the collection is about 4.9%.

SMILES	PP5 inh	Mdm2 MdmX PPI	CSC inhib	Beta cell apopt	PP1 inh	Calb FLC
Cc1noc2ncnc(Sc3ccc(Cl)cc3)c12	1	19	51	-49	-1	86*
CCN1CCN(C2=C(NS(=O)(=O)c3ccccc3)C(=O)c3ccccc3C2=O)CC1	4	37	-14	82*	1	39
Cc1sc2ncnc(N3CCCCC3)c2c1C	-1	-22	-11	-8	2	6
CC(=O)Nc1ccc(N2CCCCC2)c(C(=O)Nc2cccc(C)c2)c1	4	19	-1	-1	2	94*
CC(C)(C)OC(=O)C[C@@H]1C/C=C\C[C@@H](CC(=O)NCCO)C(=O)NC[C@@H](c2ccccc2)OC1=O	·	1	-16	-2	·	·
O=c1/c(=C\c2cccc(O)c2)sc2nc(-c3ccccc3)c(-c3ccccc3)n12	3	5	91*	10	5	-3
COc1cccc(CC(NC(C)=O)C(=O)NC2CCN(C(=O)C3CCCCC3)CC2)c1OC (configuration not stated)	·	15	·	·	·	-4
COC(=O)c1ccccc1NC(=O)CSc1nc(N)cc(N)n1	0	13	-16	-3	-1	-4
O=C(NCc1ccco1)C(c1ccc(F)cc1)N(C(=O)Cc1cccs1)c1cccnc1 (configuration not stated)	-1	12	·	-4	-4	15
COc1ccc(CCC(C)NCC2CCCCC2)cc1 (configuration not stated)	3	-34	93*	-7	2	-27
CCOc1ccc2c(c1)-c1c(ssc1=S)C(C)(C)N2C(=O)c1ccco1	1	35	85*	11	-1	8
Cc1cc(OCC(=O)Nc2ccccn2)c2c(C)cc(=O)oc2c1	0	6	-31	·	-2	-1
O=C(Nc1ccc(NC(=O)c2ccc(Cl)cc2Cl)cc1)c1ccc2c(c1)OCO2	4	47	17	-7	-1	2
CCOC(=O)C1CCCN(c2nc3ccccc3nc2NS(=O)(=O)c2ccc(C)cc2)C1 (configuration not stated)	0	-24	0	-5	-1	·
O=C(C[n+]1cc(-c2ccc(Cl)cc2)n2c1CCCCC2)c1ccccc1	1	-10	4	4	-2	37
CN(C)N1C(N)=C(C#N)C(c2ccc3c(c2)OCO3)C2=C1CC(C)(C)CC2=O (configuration not stated)	-2	-6	-11	-6	-1	-1
CCS(=O)(=O)N1CCN(C(=O)c2cccc3ccccc23)CC1	-1	3	6	-5	0	7
COc1ccc2c(c1OC)C(=O)N1N=C(c3ccc(O)cc3)CC21 (configuration not stated)	3	6	2	0	-4	94*
Nc1nnnn1/N=C/c1ccccc1	·	-3	-12	-9	·	9
Cc1[nH]n(-c2ncc(-c3ccc(Cl)cc3)s2)c(=O)c1C(c1ccc(Cl)cc1)C(C#N)C#N (configuration not stated)	4	-21	96*	-2	3	-5
CCN(CC)CCN(C(=O)c1ccc2ccccc2c1)c1nc2ccc(OC)cc2s1	-1	26	12	-2	2	99*
O=C(Nc1ccc2c(c1)CCC2)c1cc(S(=O)(=O)Nc2ccc(F)cc2)c(Cl)cc1Cl	3	45	109*	6	3	7
COc1ccccc1CCNC(=O)CCSc1nc(-c2ccco2)cc(C(F)(F)F)n1	0	23	21	6	3	6
CCOc1ccc(/C=C/C2=CC(C)(C)NC(=S)N2)cc1	-1	17	·	1	1	110*
COc1ccc(-n2c(=O)c3c4c(sc3n(CC(N)=O)c2=O)CCCCC4)cc1	-1	7	-13	·	-4	2
SMILES	PP5 inh	Mdm2 MdmX PPI	CSC inhib	Beta cell apopt	PP1 inh	Calb FLC
CC1(c2ccc(O)cc2)NC(=O)N(c2ccccc2)N1 (configuration not stated)	2	15	109*	-3	-3	-63
CCN1C(=O)/C(=C\c2ccncc2)SC1=Nc1ccc(C)c(C)c1	2	25	84*	8	4	3
O=C(CSC1=NCCS1)Nc1ccc2ccccc2c1	4	-17	14	2	-1	2
Cc1cccc(C)c1NC(=O)c1ccc([N+](=O)[O-])s1	0	-7	16	10	1	-1
CC(C)(C)OC(=O)COc1cc(OCC(=O)OC(C)(C)C)c2c(=O)cc(-c3ccccc3)oc2c1	7	32	8	10	17*	·
CC(=O)C1=C(O)C(=O)N(c2ccc(Br)cc2)C1c1cccc([N+](=O)[O-])c1 (configuration not stated)	5	18	-13	7	4	-10
Cc1c(C(=O)/C=C/N(C)C)nnn1-c1ccc(Cl)cc1C#N	1	5	-8	4	0	1
COc1ccc(/C=C/C(=O)c2ccc(O)cc2)cc1COc1ccc(F)cc1	4	46	97*	8	-2	19
COc1ccc(OCc2cc(=O)[nH]c3ccccc23)cc1	-1	10	6	3	1	52
COc1cc(C2C(C(=O)c3ccco3)=C(O)C(=O)N2CCc2ccccc2)ccc1O (configuration not stated)	2	-12	-13	-2	15*	14
CC1CCCN(CCCNC(=O)c2cc3c(Cl)nc4ccccc4c3s2)C1 (configuration not stated)	3	19	85*	65	-4	-24
CCc1ccc(NC(=O)CSc2nnc(CNC(=O)c3ccco3)o2)cc1	-3	19	-8	-7	-5	6
Cc1cccc2sc(NC(=O)C3c4ccccc4Oc4ccccc43)nc12	3	35	126*	46	1	-1
O=c1c2ccccc2nc(/C=C/c2cccnc2)n1CCc1ccccc1	5	20	4	-8	16*	13
COc1ccc(C2/C=C\CN(C(=O)Nc3ccccc3)CC(=O)N2Cc2ccc(F)cc2)cc1 (configuration not stated)	2	8	-3	-1	4	-3
COc1ccccc1CNC(=O)C1CC2Cn3c(nc4cc(Cl)c(Cl)cc43)C2N1C (configuration not stated)	2	17	-1	8	-3	10
C#CCN(C(=O)c1cc(COc2cccc(C(F)(F)F)c2)on1)C1CCCCC1	3	1	62	104*	3	-1
COc1ccc(CNC(=O)COC(=O)c2ccccn2)cc1	0	19	-3	-5	-3	-4
CCNC(=S)N/N=C/c1cn(Cc2ccc(F)cc2)c2ccccc12	0	29	90*	6	2	-5
Cc1cc(N2C(=O)C(O)=C(C(=O)c3cc4ccccc4o3)C2c2ccc(Cl)cc2)no1 (configuration not stated)	4	30	-16	-1	29*	2
CN(C)S(=O)(=O)c1ccc(N2CCCC2)c(C(=O)NC2CCC(O)CC2)c1 (configuration not stated)	2	14	-6	0	-2	-12

Screens: PubChem, several laboratories
